Assay results from the supplement of paper PMC11732987, “Enantioselective OTUD7B fragment discovery through chemoproteomics screening and high-throughput optimisation” (Communications Chemistry, 2025).
A number with no mark means an inactive call.

Columns and labels:
Assay in all cases: log2 ratio of Biotin-Ahx-Ub-VS probe labelling (fragment/DMSO); higher = less target engagement (more negative = stronger competition), active = hit call of the paper (q ≤ 0.05, log2 ratio ≤ -1)
Conditions in all cases: compound concentration: 200 uM; treatment time: 3 h
ALG13 = biological target: T1, ALG13 (UniProt Q9NP73)
T1 sequence (whole entry): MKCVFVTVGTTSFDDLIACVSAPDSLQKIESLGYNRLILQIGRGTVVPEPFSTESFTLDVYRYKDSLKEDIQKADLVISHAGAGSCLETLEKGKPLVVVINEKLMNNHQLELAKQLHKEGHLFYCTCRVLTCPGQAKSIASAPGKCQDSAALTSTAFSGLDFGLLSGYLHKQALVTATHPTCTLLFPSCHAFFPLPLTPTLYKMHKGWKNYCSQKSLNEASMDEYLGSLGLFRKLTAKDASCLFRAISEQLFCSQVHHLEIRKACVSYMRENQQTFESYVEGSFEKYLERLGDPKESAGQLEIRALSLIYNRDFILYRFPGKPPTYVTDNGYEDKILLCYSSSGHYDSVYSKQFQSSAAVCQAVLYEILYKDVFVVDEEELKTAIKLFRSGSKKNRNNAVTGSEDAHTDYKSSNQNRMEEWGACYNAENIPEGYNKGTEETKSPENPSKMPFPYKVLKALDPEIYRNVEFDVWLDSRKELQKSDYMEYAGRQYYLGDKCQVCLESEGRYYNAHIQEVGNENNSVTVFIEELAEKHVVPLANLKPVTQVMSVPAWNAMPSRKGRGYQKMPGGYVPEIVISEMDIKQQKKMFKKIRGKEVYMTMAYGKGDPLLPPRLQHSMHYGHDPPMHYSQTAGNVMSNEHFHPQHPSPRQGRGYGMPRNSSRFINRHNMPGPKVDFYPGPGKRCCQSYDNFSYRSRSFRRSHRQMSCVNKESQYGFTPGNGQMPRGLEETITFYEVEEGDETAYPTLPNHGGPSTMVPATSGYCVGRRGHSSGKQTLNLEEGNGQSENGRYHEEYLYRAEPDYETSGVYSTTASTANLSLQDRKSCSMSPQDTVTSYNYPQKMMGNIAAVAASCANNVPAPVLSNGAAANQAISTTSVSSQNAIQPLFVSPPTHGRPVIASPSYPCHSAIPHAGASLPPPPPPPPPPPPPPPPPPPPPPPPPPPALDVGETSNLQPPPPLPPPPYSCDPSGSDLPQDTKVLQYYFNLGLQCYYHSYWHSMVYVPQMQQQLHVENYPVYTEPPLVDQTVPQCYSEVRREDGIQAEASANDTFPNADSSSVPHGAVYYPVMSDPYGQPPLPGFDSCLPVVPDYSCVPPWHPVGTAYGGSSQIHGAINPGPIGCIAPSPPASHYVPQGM
In short: (§1)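 Each value is an average log2 ratio of fragment to vehicle, tested by unpaired t-test. The underlying Spectronaut label-free quantities were global-median-normalised, and only proteins with ≥2 unique peptides were included. Triplicate HEK293T lysate samples (495 µg) were exposed to fragment at 200 µM or vehicle for 3 h, then to Biotin-Ahx-Ub-VS at 0.5 µM final for 1 h, before NeutrAvidin enrichment of labelled DUBs, LysC and trypsin digestion, and diaPASEF LC-MS/MS.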

ATXN3 = ATXN3 (UniProt P54252)
In short: as §1

BAP1 = biological target: T2, BAP1 (UniProt Q92560)
T2 sequence (whole entry): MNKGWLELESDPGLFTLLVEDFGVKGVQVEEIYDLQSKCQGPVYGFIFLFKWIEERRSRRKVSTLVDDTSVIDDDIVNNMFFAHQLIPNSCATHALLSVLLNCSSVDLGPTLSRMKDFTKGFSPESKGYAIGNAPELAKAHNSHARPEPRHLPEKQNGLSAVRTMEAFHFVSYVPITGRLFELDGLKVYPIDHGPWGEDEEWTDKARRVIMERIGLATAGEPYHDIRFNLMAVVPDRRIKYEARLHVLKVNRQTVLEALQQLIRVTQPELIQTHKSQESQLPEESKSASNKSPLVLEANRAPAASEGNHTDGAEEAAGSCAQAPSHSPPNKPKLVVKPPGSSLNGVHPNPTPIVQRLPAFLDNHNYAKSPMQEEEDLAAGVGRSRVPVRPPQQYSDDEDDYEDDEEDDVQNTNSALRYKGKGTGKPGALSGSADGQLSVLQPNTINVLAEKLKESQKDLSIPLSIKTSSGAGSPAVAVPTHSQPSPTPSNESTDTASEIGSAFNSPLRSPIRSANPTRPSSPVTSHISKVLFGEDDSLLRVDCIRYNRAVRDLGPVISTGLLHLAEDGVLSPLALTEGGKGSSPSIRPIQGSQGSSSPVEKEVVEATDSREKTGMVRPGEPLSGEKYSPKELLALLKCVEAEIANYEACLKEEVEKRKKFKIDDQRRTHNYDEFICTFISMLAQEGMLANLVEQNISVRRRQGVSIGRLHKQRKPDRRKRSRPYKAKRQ
In short: as §1

EIF3F = EIF3F (UniProt O00303)
In short: as §1

EIF3H = EIF3H (UniProt O15372)
In short: as §1

FAM105A = biological target: T3, FAM105A (UniProt Q9NUU6)
T3 sequence (whole entry): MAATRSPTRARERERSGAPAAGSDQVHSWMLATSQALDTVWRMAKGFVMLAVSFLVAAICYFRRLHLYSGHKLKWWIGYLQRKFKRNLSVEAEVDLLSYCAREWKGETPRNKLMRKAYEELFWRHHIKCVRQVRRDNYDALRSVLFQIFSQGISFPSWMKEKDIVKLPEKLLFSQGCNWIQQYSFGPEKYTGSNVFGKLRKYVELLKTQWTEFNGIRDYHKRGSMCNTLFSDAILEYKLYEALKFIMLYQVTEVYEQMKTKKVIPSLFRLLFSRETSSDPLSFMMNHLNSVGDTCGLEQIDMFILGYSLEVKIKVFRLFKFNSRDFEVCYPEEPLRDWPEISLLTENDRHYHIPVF
In short: as §1

OTUB1 = OTUB1 (UniProt Q96FW1)
In short: as §1

OTUD4 = biological target: T4, OTUD4 (UniProt Q01804)
T4 sequence (whole entry): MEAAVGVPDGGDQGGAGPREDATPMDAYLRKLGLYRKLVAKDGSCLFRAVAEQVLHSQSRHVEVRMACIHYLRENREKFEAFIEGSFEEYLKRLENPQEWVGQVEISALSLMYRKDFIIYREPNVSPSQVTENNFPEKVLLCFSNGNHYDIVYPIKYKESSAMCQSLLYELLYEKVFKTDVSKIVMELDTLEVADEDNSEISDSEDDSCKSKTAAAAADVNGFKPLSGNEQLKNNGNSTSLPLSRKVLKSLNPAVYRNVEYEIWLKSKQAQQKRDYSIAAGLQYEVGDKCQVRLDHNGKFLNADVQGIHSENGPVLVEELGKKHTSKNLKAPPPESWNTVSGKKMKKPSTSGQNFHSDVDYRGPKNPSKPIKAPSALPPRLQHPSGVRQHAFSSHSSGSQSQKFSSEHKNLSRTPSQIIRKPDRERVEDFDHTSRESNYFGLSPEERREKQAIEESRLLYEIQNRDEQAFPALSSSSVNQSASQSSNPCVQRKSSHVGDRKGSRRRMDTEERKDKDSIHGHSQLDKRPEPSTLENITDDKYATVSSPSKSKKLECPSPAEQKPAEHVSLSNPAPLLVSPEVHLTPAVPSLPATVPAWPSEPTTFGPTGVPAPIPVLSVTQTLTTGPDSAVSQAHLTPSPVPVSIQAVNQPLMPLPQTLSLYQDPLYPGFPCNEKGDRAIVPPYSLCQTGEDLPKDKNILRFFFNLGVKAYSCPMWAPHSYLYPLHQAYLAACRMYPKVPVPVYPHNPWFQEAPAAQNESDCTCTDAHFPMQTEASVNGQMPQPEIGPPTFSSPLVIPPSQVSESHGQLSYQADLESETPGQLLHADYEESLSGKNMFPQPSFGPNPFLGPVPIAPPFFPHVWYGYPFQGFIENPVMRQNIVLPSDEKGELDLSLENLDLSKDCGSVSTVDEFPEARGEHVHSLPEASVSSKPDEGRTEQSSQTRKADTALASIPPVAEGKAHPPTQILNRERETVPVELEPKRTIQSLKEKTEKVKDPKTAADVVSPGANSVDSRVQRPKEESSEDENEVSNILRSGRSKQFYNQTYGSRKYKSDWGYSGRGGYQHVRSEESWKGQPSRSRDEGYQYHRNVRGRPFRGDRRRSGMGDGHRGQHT
In short: as §1

OTUD5 = biological target: T5, OTUD5 (UniProt Q96G74)
T5 sequence (whole entry): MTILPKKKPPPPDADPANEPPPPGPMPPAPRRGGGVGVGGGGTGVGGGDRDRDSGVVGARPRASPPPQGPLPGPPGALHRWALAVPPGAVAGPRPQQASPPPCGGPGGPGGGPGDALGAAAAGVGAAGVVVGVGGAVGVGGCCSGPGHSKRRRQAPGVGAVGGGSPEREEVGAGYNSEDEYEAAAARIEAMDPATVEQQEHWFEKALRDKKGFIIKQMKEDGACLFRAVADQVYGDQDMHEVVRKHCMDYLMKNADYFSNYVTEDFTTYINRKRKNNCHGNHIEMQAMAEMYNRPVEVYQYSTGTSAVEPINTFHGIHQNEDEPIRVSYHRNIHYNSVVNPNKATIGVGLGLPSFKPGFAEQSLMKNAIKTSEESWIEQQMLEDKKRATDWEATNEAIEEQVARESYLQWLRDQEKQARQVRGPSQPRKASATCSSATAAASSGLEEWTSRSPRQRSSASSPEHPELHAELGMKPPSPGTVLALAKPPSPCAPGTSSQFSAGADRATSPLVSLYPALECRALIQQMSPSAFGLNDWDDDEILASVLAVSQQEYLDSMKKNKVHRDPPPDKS
In short: as §1

EIF3F, sequence (O00303 whole entry): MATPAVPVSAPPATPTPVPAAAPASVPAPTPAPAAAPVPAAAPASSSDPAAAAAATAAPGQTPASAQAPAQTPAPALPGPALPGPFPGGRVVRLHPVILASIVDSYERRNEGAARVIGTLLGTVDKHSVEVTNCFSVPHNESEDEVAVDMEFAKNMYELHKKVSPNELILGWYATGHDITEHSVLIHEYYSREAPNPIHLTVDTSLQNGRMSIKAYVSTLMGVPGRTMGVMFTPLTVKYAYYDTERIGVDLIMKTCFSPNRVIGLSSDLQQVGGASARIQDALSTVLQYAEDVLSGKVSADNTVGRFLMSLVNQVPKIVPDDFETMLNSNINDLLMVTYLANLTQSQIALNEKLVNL
OTUB1, sequence (Q96FW1 whole entry): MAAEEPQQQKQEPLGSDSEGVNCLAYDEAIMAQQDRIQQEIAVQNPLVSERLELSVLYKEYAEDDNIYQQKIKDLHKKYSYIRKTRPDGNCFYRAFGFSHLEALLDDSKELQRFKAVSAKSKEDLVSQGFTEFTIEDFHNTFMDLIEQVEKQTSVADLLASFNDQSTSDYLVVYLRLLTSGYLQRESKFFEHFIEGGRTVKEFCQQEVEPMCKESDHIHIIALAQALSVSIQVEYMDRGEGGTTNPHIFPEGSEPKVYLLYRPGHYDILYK
ATXN3, sequence (P54252 whole entry): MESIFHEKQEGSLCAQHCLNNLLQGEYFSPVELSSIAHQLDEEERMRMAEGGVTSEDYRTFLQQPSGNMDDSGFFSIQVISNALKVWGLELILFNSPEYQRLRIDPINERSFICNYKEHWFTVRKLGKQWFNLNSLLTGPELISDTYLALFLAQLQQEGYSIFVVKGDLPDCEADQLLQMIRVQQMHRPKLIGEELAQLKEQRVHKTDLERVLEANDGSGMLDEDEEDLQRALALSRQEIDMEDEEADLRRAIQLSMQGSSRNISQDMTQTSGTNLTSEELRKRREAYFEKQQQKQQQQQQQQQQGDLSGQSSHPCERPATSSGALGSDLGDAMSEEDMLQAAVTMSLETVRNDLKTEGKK
EIF3H, sequence (O15372 whole entry): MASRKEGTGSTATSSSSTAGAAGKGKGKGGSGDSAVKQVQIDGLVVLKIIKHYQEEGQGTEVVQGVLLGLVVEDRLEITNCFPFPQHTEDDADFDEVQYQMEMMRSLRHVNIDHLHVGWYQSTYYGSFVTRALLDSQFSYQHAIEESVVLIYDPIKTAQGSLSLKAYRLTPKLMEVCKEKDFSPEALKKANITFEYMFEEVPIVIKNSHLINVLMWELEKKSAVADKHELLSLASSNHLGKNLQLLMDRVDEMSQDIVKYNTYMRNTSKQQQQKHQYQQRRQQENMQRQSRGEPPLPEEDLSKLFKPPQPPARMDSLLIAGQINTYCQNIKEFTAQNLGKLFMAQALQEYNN

SMILES | log2 ratio of Biotin-Ahx-Ub-VS probe labelling (ALG13) | log2 ratio of Biotin-Ahx-Ub-VS probe labelling (ATXN3) | log2 ratio of Biotin-Ahx-Ub-VS probe labelling (BAP1) | log2 ratio of Biotin-Ahx-Ub-VS probe labelling (EIF3F) | log2 ratio of Biotin-Ahx-Ub-VS probe labelling (EIF3H) | log2 ratio of Biotin-Ahx-Ub-VS probe labelling (FAM105A) | log2 ratio of Biotin-Ahx-Ub-VS probe labelling (OTUB1) | log2 ratio of Biotin-Ahx-Ub-VS probe labelling (OTUD4) | log2 ratio of Biotin-Ahx-Ub-VS probe labelling (OTUD5)
O=C(CCl)N1CCCN(C(=O)c2ccc(Cl)cc2)CC1 | -0.303 | -0.712 | -0.719 | -0.31 | 0.393 | 0.113 | -0.428 | -0.424 | -0.688
CC1(NC(=O)CCl)CCS(=O)(=O)C1 (stereo not given) | -0.0745 | -0.753 | -1.37 (active) | -0.345 | 0.186 | 0.0573 | -0.246 | -0.934 | -0.673
Cl.O=C(CCl)NCc1ccnc(Oc2ccccc2F)c1 | 0.177 | -0.51 | -3.99 (active) | -0.072 | -0.589 | -0.0684 | -0.232 | -0.244 | -0.524
CNC(=O)C1CCN(C(=O)CCl)CC1 | 0.0075 | -0.0902 | -0.309 | -0.0903 | 0.232 | 0.31 | -0.105 | 0.0041 | -0.381
Cc1ccc(CN(CCO)C(=O)CCl)cc1 | 0.163 | -0.225 | -1.12 (active) | 0.0155 | 0.0625 | 0.0195 | -0.0318 | -0.355 | -0.372
CC(NC(=O)CCl)c1cnn(C2CC2)c1 (stereo not given) | 0.171 | -0.145 | -2.22 (active) | -0.625 | 0.172 | -0.0989 | -0.137 | -0.268 | -0.626
O=C(CCl)NC1CCC2(CC1)OCCO2 | 0.0856 | -0.347 | -0.944 | -0.268 | 0.0155 | 0.137 | -0.114 | -0.376 | -0.414
O=C(CCl)NCc1ccc(N2CCOCC2)nc1 | 0.174 | -0.193 | -2.61 (active) | -0.156 | 0.183 | 0.479 | 0.0139 | -0.539 | -0.385
CS(=O)(=O)c1ccc(CNC(=O)CCl)cc1 | -0.0665 | -0.381 | -3.17 (active) | -0.177 | -0.0369 | -0.0581 | -0.0582 | -0.317 | -0.368
COc1cc(Cl)c(C)cc1NC(=O)CCl | -0.216 | -0.37 | -2.01 (active) | 0.0292 | -0.06 | 0.159 | -0.0736 | -0.51 | -0.644
Cl.O=C(CCl)NC1(c2ncccn2)CCC1 | 0.0863 | 0.0333 | -0.171 | -0.137 | 0.137 | -0.242 | -0.293 | -0.17 | 0.0342
Cc1conc1C1CN(C(=O)CCl)C1 | 0.0664 | -0.85 | -1.76 (active) | -0.671 | 0.138 | 0.111 | -0.109 | -0.837 | -0.861
N#Cc1cnn(-c2ccccc2)c1NC(=O)CCl | 0.0569 | -1.2 (active) | -4.3 (active) | -0.258 | 0.233 | -0.0309 | -0.0957 | -0.641 | -0.526
CN(C(=O)CCl)c1nc2ccccc2s1 | 0.217 | -0.82 | -0.457 | -0.117 | 0.0319 | 0.108 | -0.597 | -0.0109 | -1.02 (active)
CC1CCc2onc(CNC(=O)CCl)c2C1 (stereo not given) | 0.206 | 0.065 | -1.22 (active) | -0.165 | -0.00651 | 0.123 | 0.048 | -0.0637 | 0.0465
